# Data: PubChem BioAssay (NCI)
# Several values for one entry are separate records, joined by “and”; a condition that tells them apart may be missing. Equal entries are not always repeated. The panel holds about 83,000 compounds, 20% with a hit somewhere; the sample as a whole holds those more often.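 Growth was measured after 48 h exposure to one concentration of compound in 96-well plates. Values under 10 count as active.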 Activity calls are given as the source filed them.
# Key:
# Assay in all cases: NCI-60 one-dose screen, 48 h (100 = growth as untreated, 0 = no growth, -100 = all killed)
# [1] = tested on: NCI-H23 lung; conditions: 10 µM unless noted
# [2] = tested on: NCI-H226 lung; conditions: 10 µM unless noted
# [3] = tested on: NCI-H322M lung; conditions: 10 µM unless noted
# [4] = tested on: HOP-62 NSCLC; conditions: 10 µM unless noted
# [5] = tested on: NCI-H460 lung; conditions: 10 µM unless noted
# [6] = tested on: HOP-92 NSCLC; conditions: 10 µM
# [7] = tested on: NCI-H522 lung; conditions: 10 µM
# [8] = tested on: A549/ATCC NSCLC; conditions: 10 µM unless noted
# [9] = tested on: 786-0 renal; conditions: 10 µM unless noted
# [10] = tested on: COLO 205 colon; conditions: 10 µM unless noted
Structure (SMILES),growth [1],growth [2],growth [3],growth [4],growth [5],growth [6],growth [7],growth [8],growth [9],growth [10]
O=C1CSC2=NCCN12,87.7% (inactive) and 90% (inactive),102% (inactive) and 85.5% (inactive),102% (inactive) and 94.5% (inactive),90.9% (inactive) and 95.9% (inactive),96.3% (inactive) and 99.3% (inactive),112% (inactive) and -2.23% (active),59.3% (inactive) and 99.1% (inactive),92.9% (inactive) and 113% (inactive),80.7% (inactive) and 61.7% (inactive),104% (inactive) and 127% (inactive)
O=C1C=C(Nc2ccccc2)c2ccccc2C1=O,23% (inactive) and 66.1% (inactive),66.4% (inactive) and 83.4% (inactive),88.3% (inactive) and 98.1% (inactive),19.1% (inactive) and 123% (inactive),14.5% (inactive) and 93.2% (inactive),89.7% (inactive),76.8% (inactive) and 86.6% (inactive),6.95% (active) and 93.7% (inactive),99.8% (inactive) and 99.3% (inactive),108% (inactive) and 91.9% (inactive)
C/C(=C\c1ccccc1)c1ccccn1,107% (inactive),90.9% (inactive),96.8% (inactive),105% (inactive),105% (inactive),105% (inactive),109% (inactive),115% (inactive),104% (inactive),114% (inactive)
O=C1OC(C(O)C(O)CO)C(O)=C1O (stereo unspecified),113% (inactive) and 98.1% (inactive),100% (inactive),111% (inactive) and 97.3% (inactive),94.4% (inactive) and 88.1% (inactive),96.8% (inactive) and 112% (inactive),89.5% (inactive),8.89% (active) and 80% (inactive),104% (inactive) and 74.9% (inactive),95% (inactive) and 97.2% (inactive),101% (inactive) and 96.9% (inactive)
Nc1nc(N)c2[nH]cnc2n1,88.6% (inactive),102% (inactive),111% (inactive),88.7% (inactive),96.2% (inactive),78.5% (inactive),50.6% (inactive),80.2% (inactive),91.8% (inactive),97.6% (inactive)
Cc1cc(-c2ccc(N=Nc3ccc4c(S(=O)(=O)O)cc(S(=O)(=O)O)c(N)c4c3O)c(C)c2)ccc1N=Nc1ccc2c(S(=O)(=O)O)cc(S(=O)(=O)O)c(N)c2c1O,81.7% (inactive),89.2% (inactive),119% (inactive),95.7% (inactive),111% (inactive),67.1% (inactive),85.6% (inactive),92.7% (inactive),101% (inactive),111% (inactive)
CC(C)(O)C(=O)O,106% (inactive),102% (inactive),98.6% (inactive),99.9% (inactive),103% (inactive),91.7% (inactive),103% (inactive),102% (inactive),95.4% (inactive),104% (inactive)
O=C1c2c(O)ccc(O)c2C(=O)c2c(NCCNCCO)ccc(NCCNCCO)c21,-59% (active) and -79.5% (active),-55.7% (active) and -60.1% (active),-29.2% (active) and -9.24% (active),-53.4% (active) and -65.5% (active),-57% (active) and -52.8% (active),-56.9% (active),-91.7% (active) and -66.8% (active),-51.4% (active) and -77.6% (active),-15.8% (active) and -50.5% (active),-69.5% (active) and -74.4% (active)
CC1CCC(C(C)C)C(NNC(N)=O)C1 (stereo unspecified),106% (inactive),102% (inactive),102% (inactive),100% (inactive),104% (inactive),91.5% (inactive),94.9% (inactive),89.7% (inactive),106% (inactive),110% (inactive)
O=CN1CCCCC1,91.5% (inactive),105% (inactive),99.4% (inactive),102% (inactive),112% (inactive),120% (inactive),104% (inactive),122% (inactive),102% (inactive),136% (inactive)
CC(=O)OCC1OC(OC(C)=O)C(OC(C)=O)C(OC(C)=O)C1OC(C)=O (stereo unspecified),107% (inactive) and 95.6% (inactive),94.9% (inactive) and 99.6% (inactive),111% (inactive) and 101% (inactive),83.4% (inactive),112% (inactive) and 104% (inactive),102% (inactive) and 98.9% (inactive),103% (inactive),103% (inactive) and 96.6% (inactive),102% (inactive) and 106% (inactive),104% (inactive) and 107% (inactive)
N#CC(C#N)N=Nc1ccc(Cl)cc1,36.5% (inactive),75.1% (inactive),93.2% (inactive),84.9% (inactive),91% (inactive),-15.1% (active),-12.4% (active),105% (inactive),59% (inactive),-33.9% (active)
Cc1ccc(=O)[nH]n1,97.8% (inactive) and 98.7% (inactive),102% (inactive) and 100% (inactive),104% (inactive) and 103% (inactive),110% (inactive) and 91.9% (inactive),105% (inactive) and 107% (inactive),85.1% (inactive),108% (inactive) and 96.2% (inactive),102% (inactive) and 91.4% (inactive),111% (inactive),111% (inactive) and 115% (inactive)
Brc1ccc(SSc2ccc(Br)cc2)cc1,72.5% (inactive),93.7% (inactive),91.8% (inactive),75.3% (inactive),68.1% (inactive),98.4% (inactive),85.2% (inactive),66.7% (inactive),59% (inactive),90.6% (inactive)
NC(Cc1c[nH]c2ccccc12)C(=O)O (stereo unspecified),106% (inactive) and 108% (inactive),90.6% (inactive) and 103% (inactive),98.8% (inactive) and 111% (inactive),64.3% (inactive) and 96.3% (inactive),105% (inactive) and 101% (inactive),75.5% (inactive),86% (inactive) and 93.1% (inactive),113% (inactive) and 97.8% (inactive),69.5% (inactive) and 99.7% (inactive),117% (inactive) and 103% (inactive)
CCCCCCCCCCCCCCCc1ccc(N)c(OC2OC(CO)C(O)C(O)C2O)c1 (stereo unspecified),80.9% (inactive),96.4% (inactive),77.1% (inactive),73.9% (inactive),102% (inactive),82% (inactive),-63.5% (active),86% (inactive),81.7% (inactive),
O=C(/C=C/c1ccccc1)c1ccccc1,84.6% (inactive),126% (inactive),115% (inactive),94.9% (inactive),93.1% (inactive),,84.8% (inactive),96.3% (inactive),86.9% (inactive),114% (inactive)
Cc1cc(-c2cc(C)c(O)c(C)c2)cc(C)c1O,87.3% (inactive),96.2% (inactive),93.7% (inactive),73.9% (inactive),102% (inactive),77.1% (inactive),63.3% (inactive),90.2% (inactive),,115% (inactive)
CN(C)c1ccc(/C=C\C(=O)c2ccccc2)cc1,98.4% (inactive) and 91% (inactive) and 97.5% (inactive),92.6% (inactive) and 98.6% (inactive) and 101% (inactive),97.2% (inactive) and 103% (inactive) and 88.5% (inactive),102% (inactive) and 101% (inactive),102% (inactive) and 99.8% (inactive) and 104% (inactive),103% (inactive) and 99.8% (inactive) and 86.1% (inactive),64.3% (inactive) and 60.4% (inactive) and 52.7% (inactive),67% (inactive) and 79.8% (inactive) and 82.4% (inactive),90.9% (inactive) and 89.7% (inactive) and 80.8% (inactive),104% (inactive) and 99.2% (inactive)
CCOC(=O)c1c(C)cc(=O)oc1C,101% (inactive),96.8% (inactive),110% (inactive),97.2% (inactive),110% (inactive),80.7% (inactive),115% (inactive),,103% (inactive),116% (inactive)
CN1CNC(=O)NC1,106% (inactive) and 99.9% (inactive),98.4% (inactive) and 86.1% (inactive),120% (inactive) and 92.3% (inactive),108% (inactive) and 103% (inactive),103% (inactive) and 108% (inactive),94.1% (inactive) and 95.6% (inactive),91.2% (inactive) and 90% (inactive),110% (inactive) and 93.8% (inactive),108% (inactive) and 112% (inactive),110% (inactive) and 121% (inactive)
